Most compounds without a hit are left out; they make up all but 1.9% or so of the library.
APP 5UTR inh: inhibitors of APP translation via 5'UTR reporter, primary screen, APP 5'UTR luciferase, SH-SY5Y cells; SH-SY5Y APP 5'UTR-luciferase reporter, luminescence; inhibition, % at 2 µM; actives 0.82% (n = 190,000); AID 1285, 2008;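 active = inhibition above a set limit, derived from the sample mean plus 3 SD, cut at about 45% in these data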
BaF3 tox: parental Ba/F3 cell viability inhibition, counter-screen for JAK2V617F inhibitor project, murine pro-B, CellTiter-Glo luminescence. CellTiter-Glo ATP luminescence. inhibition, % at 5.6 µM. actives 1.1% (n = 220,000). AID 1486, 2009;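 active = inhibition above a per-campaign cutoff, the mean inhibition of all tested compounds plus 3 SD, cut at about 27% in these data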;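 note: 0% = DMSO wells and 100% = JAK Inhibitor I control wells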
Ba/F3 V617F tox: reduced viability of JAK2V617F-dependent Ba/F3 cells, primary screen, JAK2V617F inhibitor project, cell-based, Ba/F3 EpoR-JAK2V617F, luminescence | ATP luminescence | inhibition, % at 5.6 µM | actives 1.1% (n = 220,000) | AID 1446, 2008;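 active = inhibition above the campaign mean plus 3 SD over all tested compounds, cut at about 24% in these data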;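 note: cytokine-independent growth of Ba/F3 cells driven by EpoR plus mutant JAK2; 0% = DMSO-treated cells and 100% = JAK inhibitor I control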
KLF5 inh: KLF5 expression inhibitors, primary screen, DLD-1 cells, luminescence; DLD-1 KLF5 promoter-luciferase reporter; inhibition, % at 5 µM; actives 0.23% (n = 290,000); AID 1700, 2009;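 active = inhibition above a per-plate limit of that plate's mean compound inhibition plus 3 SD, cut at about 60% in these data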;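 note: 0% = DMSO wells and 100% = LY294002 at 200 µM; higher means less KLF5 promoter-driven luciferase light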
IEC-6 cytotox: cytotoxicity in IEC-6 intestinal epithelial cells, primary screen, cytotoxicity control for KLF5 inhibitor project, cell-based, luminescence; IEC-6 cytotoxicity, luminescence viability; inhibition, % at 5 µM; actives 0.78% (n = 290,000); AID 1825, 2009; in the data active = inhibition above about 22%;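 note: 0% = plate median of test compound wells and 100% = cytotoxic reference compound wells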
BaF3 parental 2: parental Ba/F3 cell viability inhibition, counter-screen for JAK2V617F inhibitor project, murine pro-B, CellTiter-Glo luminescence | shares compounds with Ba/F3 V617F tox | actives 31% (n = 580) | AID 1520, 2009 | cells kept alive by added IL-3 | inhibition, % at 5.6 µM;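 active = cell growth inhibition above the hit limit set in the earlier mutant JAK2 cell screen, cut at about 27% in these data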;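 note: plate controls were DMSO-treated cells for no effect and JAK Inhibitor I control wells for full effect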
JAK2V617F conf: viability loss in Ba/F3 EpoR-JAK2V617F cells, confirmation, JAK2V617F inhibitor project, cell-based, luminescence, triplicate; shares compounds with Ba/F3 V617F tox; CellTiter-Glo luminescence; inhibition, % at 5.6 µM; actives 66% (n = 580);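 active = mean inhibition above the hit cutoff derived in the earlier primary screen, cut at about 25% in these data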;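 note: 0% = DMSO-treated cells and 100% = JAK inhibitor I control wells; higher means lower luminescence from reduced cell ATP and viability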
* hit, by the source's call.

Screening Cc1n(-c2ccccc2)c2ccc(Cl)cc2[n+]1CCO returned APP 5UTR inh 2, BaF3 tox 11, Ba/F3 V617F tox -2, KLF5 inh 17 and IEC-6 cytotox 6.
Screening O=C(CCl)N(C/C=C/c1ccccc1)c1ccc2c(c1)OCCO2 returned APP 5UTR inh -19, BaF3 tox 5, Ba/F3 V617F tox 40*, KLF5 inh -25, IEC-6 cytotox 4, BaF3 parental 2 20 and JAK2V617F conf 94*.
NC(=S)NN=C(Cc1ccccc1)Cc1ccccc1 was read as APP 5UTR inh -7, BaF3 tox 21, Ba/F3 V617F tox 45*, KLF5 inh -12, IEC-6 cytotox -2, BaF3 parental 2 50* and JAK2V617F conf 60*.
`CCOc1ccc(N(CC(=O)NCc2ccccc2C)S(C)(=O)=O)cc1` gave KLF5 inh -111 and IEC-6 cytotox 1.
`Cc1cc(F)ccc1NCc1ccncc1` gave APP 5UTR inh -10, BaF3 tox 1, Ba/F3 V617F tox 50*, KLF5 inh -11, IEC-6 cytotox -5, BaF3 parental 2 -4 and JAK2V617F conf -4.
COCCn1c(=S)[nH]c2cc(C(=O)N3CCN(c4ccc(F)cc4)CC3)ccc2c1=O was read as APP 5UTR inh -2, BaF3 tox 1, Ba/F3 V617F tox 51*, KLF5 inh -5, IEC-6 cytotox -3, BaF3 parental 2 3 and JAK2V617F conf 5.
CN(C1CCCC1)C1CCN(C(=S)Nc2cc(F)cc(F)c2)CC1 was read as APP 5UTR inh 7, BaF3 tox 20, Ba/F3 V617F tox 31*, KLF5 inh -16, IEC-6 cytotox 6, BaF3 parental 2 4 and JAK2V617F conf 32*.
For C=CCOC(=O)C1=C(C)NC(SCC(N)=O)=C(C#N)C1c1ccc(C)cc1 (stereo not given) the results were BaF3 tox 1, Ba/F3 V617F tox -1, KLF5 inh -7 and IEC-6 cytotox -4.
O=[N+]([O-])c1cc(/C=N/Nc2nc3ccccc3[nH]2)c(O)cc1O was read as APP 5UTR inh 50*, BaF3 tox -4, Ba/F3 V617F tox 30*, KLF5 inh 23, IEC-6 cytotox 2, BaF3 parental 2 68* and JAK2V617F conf 81*.
Cc1c(O)ccc(-c2n[nH]c(C(=O)O)c2-c2nc3ccccc3s2)c1O was read as BaF3 tox 0, Ba/F3 V617F tox 6, KLF5 inh 20 and IEC-6 cytotox 4.
`COc1ccc(C2NN=C(c3c[nH]c4ccccc34)C2O)cc1` (stereo not given) gave KLF5 inh -5 and IEC-6 cytotox 1.
For O=C(Nc1ccccc1)c1cnc2ccccc2n1 the results were APP 5UTR inh -51, BaF3 tox 10, Ba/F3 V617F tox 103*, KLF5 inh -27, IEC-6 cytotox 19, BaF3 parental 2 -1 and JAK2V617F conf -4.
Screening O=C1C(=O)N(c2nccs2)C(c2ccccc2F)/C1=C(\O)c1ccc2c(c1)OCCO2 (stereo not given) returned KLF5 inh 38 and IEC-6 cytotox 1.
For Cc1ccc(C)c(S(=O)(=O)Nc2ccc3scnc3c2)c1 the results were APP 5UTR inh 5, BaF3 tox 20, Ba/F3 V617F tox 35*, KLF5 inh 16, IEC-6 cytotox 17, BaF3 parental 2 16 and JAK2V617F conf 33*.
COc1ccc(Nc2ncnc3ccccc23)c(OC)c1 was read as APP 5UTR inh -4, BaF3 tox 5, Ba/F3 V617F tox -1, KLF5 inh -36 and IEC-6 cytotox 4.
For O=c1[nH]c2ccccc2nc1-c1ccccc1 the results were BaF3 tox 2, Ba/F3 V617F tox 5, KLF5 inh -48 and IEC-6 cytotox 11.
For O=S(=O)(c1cnc(Cl)c(Br)c1)N1CCc2ccccc21 the results were BaF3 tox 0, Ba/F3 V617F tox 28*, KLF5 inh -16, IEC-6 cytotox -5, BaF3 parental 2 0 and JAK2V617F conf 58*.
CCc1ccc(NC(=O)C2CCCN2S(=O)(=O)c2ccc3c(c2)C(C)(C)C(=O)N3C)cc1 (stereo not given) was read as KLF5 inh -39 and IEC-6 cytotox 4.
For CCCC1O[C@@H]2CC3C4CCC5=CC(=O)C=C[C@]5(C)C4C(OC(C)=O)C[C@]3(C)[C@]2(C(=O)COC(C)=O)O1 (stereo not given in full) the results were APP 5UTR inh -10, BaF3 tox 3, Ba/F3 V617F tox 25*, KLF5 inh 0, IEC-6 cytotox -11, BaF3 parental 2 -1 and JAK2V617F conf 28*.
Cc1cccc(C(=O)NCCN2CCOCC2)c1[N+](=O)[O-] was read as APP 5UTR inh -6, BaF3 tox 5, Ba/F3 V617F tox -2, KLF5 inh -41 and IEC-6 cytotox -4.
Screening COc1ccc(OC)c(NS(=O)(=O)c2ccc(SC)cc2)c1 returned APP 5UTR inh 4, BaF3 tox 26, Ba/F3 V617F tox 30*, KLF5 inh 6, IEC-6 cytotox 22, BaF3 parental 2 19 and JAK2V617F conf 70*.
CCOc1ccccc1C(=O)N(CCC(=O)OC)c1ccccn1 was read as APP 5UTR inh -16, BaF3 tox 5, Ba/F3 V617F tox 3, KLF5 inh -31 and IEC-6 cytotox 2.
`Cc1cc(C)c2oc(C(=O)N3CCN(Cc4ccccc4)CC3)cc(=O)c2c1` gave KLF5 inh 11 and IEC-6 cytotox 6.
CC1=CSC2=NC(=O)/C(=C/c3cccc(OC(=O)c4ccco4)c3)C(=N)N12 was read as APP 5UTR inh 19, BaF3 tox 4, Ba/F3 V617F tox 34*, KLF5 inh 1, IEC-6 cytotox 2, BaF3 parental 2 -3 and JAK2V617F conf -5.
For CC1CCCC(NC(=O)NC(=O)CCl)C1C (stereo not given) the results were APP 5UTR inh -23, BaF3 tox -9, Ba/F3 V617F tox 58*, KLF5 inh 11, IEC-6 cytotox 0, BaF3 parental 2 -4 and JAK2V617F conf 83*.
For COc1ccc(C(=O)NCCCNC(=O)c2cnccn2)cc1 the results were KLF5 inh 7 and IEC-6 cytotox -7.
`Cc1cc(C)nc(/N=C(\N)Nc2ccc(OCc3ccccc3)cc2)n1` gave APP 5UTR inh 6, BaF3 tox 11, Ba/F3 V617F tox 34*, KLF5 inh -87, IEC-6 cytotox 8, BaF3 parental 2 5 and JAK2V617F conf 39*.
Cc1cnc(NC(=O)CCCc2nc3ccccc3s2)s1 was read as APP 5UTR inh 9, BaF3 tox 6, Ba/F3 V617F tox 1, KLF5 inh -4 and IEC-6 cytotox -1.
